# In PubChem BioAssay AID1069 (NMMLSC, 2008):
# Calls of active or inactive are those of the source.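 Rule for the calls: active = high combined rank on largest and smallest cell-count-weighted shift across three tests, rank score above 45, floors 50 and 25 (some results past the limit were not filed as active); inactive = the rest.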
# Assay: activators of LNCaP cell differentiation, retest, confirmation, side scatter shift, flow cytometry (AID 1069);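 note: LNCaP human prostate cancer cells in low-serum medium with charcoal-stripped FBS; percent of cells with raised granularity gated so DMSO controls show 10%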
# Conditions: 4 d, stronger effect = higher value
SMILES,side scatter shift (at 100 µM),"side scatter shift (side scatter shift, at 10 µM) [%]"
CC(C)(C)c1ccc(C(O)CCCN2CCC(C(O)(c3ccccc3)c3ccccc3)CC2)cc1 (stereo not drawn),16.7% (inactive),14.8
Cc1oc(-c2cccc(Cl)c2)nc1CN1CCCC(C(=O)NCc2ccco2)C1 (stereo not drawn),50% (inactive),5.55
CCN(CC)CCCNC(=O)c1cc(-c2cccc(Cl)c2)on1,4.1% (inactive),4.25
Cc1ccc2c(c1)NC(=O)C(CC(=O)NCCCN1CCN(c3cc(C)ccc3C)CC1)O2 (stereo not drawn),30.1% (inactive),2.95
O=C(Cc1coc(-c2ccc(F)cc2)n1)N1CCOCC1,9.7% (inactive),2.15
COc1ccc(CN2C(=O)C(O)(CC(=O)c3c(C)n[nH]c3C)c3ccccc32)cc1OC (stereo not drawn),9.9% (inactive),6.45
CN1CCN(c2cc3c(c4c2[nH]c2ccccc24)C(=O)CC(C)(C)C3)CC1,16.1% (active),56.2
COc1ccc(C)cc1NC(=O)CCC(=O)Nc1ccc2nc(N3CCN(C)CC3)cc(C)c2c1,10.5% (inactive),13.4
CCOc1ccccc1NC(=O)CCC(=O)O,6.7% (inactive),6.85
Oc1ccccc1CNc1nc2ccccc2n1CCN1CCCCC1,22.7% (inactive),12.2
O=C(COc1ccc(S(=O)(=O)N2CCCC2)cc1Cl)NC1CC1,3.1% (inactive),1.25
Cc1oc(-c2ccccc2F)nc1CN1CCC(C(=O)NCc2cccnc2)CC1,8.3% (inactive),3.9
O=C(NCCCN1CCN(c2cccc(Cl)c2)CC1)c1nc(-c2ccncc2)no1,36.1% (inactive),2.15
O=C(Nc1c(C(=O)N2CCOCC2)cnn1-c1ccccc1)c1ccco1,7.5% (inactive),5.15
